Measurements taken from PubChem BioAssay (NCI).
Compounds without any hit were thinned out: in the full panel of roughly 83,000, 20% have a hit.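 Values shown are percent growth following 48 h exposure of cells in 96-well plates to a single concentration of compound; below 10 was considered active.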 Calls of active or inactive are those of the source.

What was measured:
Assay in all cases: NCI-60 one-dose screen, 48 h (100 = growth as untreated, 0 = no growth, -100 = all killed)
Conditions in all cases: 10 µM unless noted
SR leukemia = tested on: SR leukemia
RPMI-8226 leukemia = tested on: RPMI-8226 leukemia
OVCAR-8 ovarian = tested on: OVCAR-8 ovarian
OVCAR-5 ovarian = tested on: OVCAR-5 ovarian
OVCAR-4 ovarian = tested on: OVCAR-4 ovarian
SK-OV-3 ovarian = tested on: SK-OV-3 ovarian
IGROV1 ovarian = tested on: IGROV1 ovarian
OVCAR-3 ovarian = tested on: OVCAR-3 ovarian
HS 578T breast = tested on: HS 578T breast
NCI/ADR-RES ovarian = tested on: NCI/ADR-RES ovarian

Measured: growth

COc1cc2ncn3c(=O)c4c5c(sc4nc3c2cc1OC)CCCCC5
inactive: SR leukemia 97.9% | RPMI-8226 leukemia 103% | OVCAR-8 ovarian 102% | OVCAR-5 ovarian 98.6% | OVCAR-4 ovarian 101% | SK-OV-3 ovarian 99.6% | IGROV1 ovarian 79.3% | OVCAR-3 ovarian 98.4% | HS 578T breast 99.7% | NCI/ADR-RES ovarian 92.4%

CCCCCCCCCCCCCCCC(=O)NS(=O)(=O)OC[C@H]1O[C@@H](n2cnc3c(N)ncnc32)[C@H](O)[C@@H]1O
active: SR leukemia 0.423% | OVCAR-8 ovarian -10.9% | OVCAR-5 ovarian -45.3% | OVCAR-4 ovarian -48.4% | SK-OV-3 ovarian -18.5% | IGROV1 ovarian -52.2% | OVCAR-3 ovarian -75.1% | HS 578T breast -14.6% | NCI/ADR-RES ovarian -20.5%
inactive: RPMI-8226 leukemia 22.8%

CN(C)CCS(=O)(=O)Nc1cc(-c2ccc3ncnc(Nc4ccc(F)c(Cl)c4)c3c2)cnc1Cl
active: SR leukemia -29.1% | RPMI-8226 leukemia -39.9% | OVCAR-5 ovarian -22.4% | SK-OV-3 ovarian -42.7% | IGROV1 ovarian -23.7% | OVCAR-3 ovarian -87% | HS 578T breast -7.53%
inactive: OVCAR-8 ovarian 13.7% | OVCAR-4 ovarian 19.3% | NCI/ADR-RES ovarian 14.9%

CCN(CC)CCNc1ccc([N+](=O)[O-])c2sc3cc(Cl)ccc3c(=O)c12
inactive: OVCAR-5 ovarian 38.7% | SK-OV-3 ovarian 86.3% | IGROV1 ovarian 15.1% | OVCAR-3 ovarian 71.5% | HS 578T breast 80.2% | NCI/ADR-RES ovarian 33.9%
active: SR leukemia 9.3% | RPMI-8226 leukemia 3.51% | OVCAR-8 ovarian 3.32% | OVCAR-4 ovarian -37.6%

Cc1ccc2c(c1)Nc1ccc(C)cc1C2(C)C
inactive: SR leukemia 88.3% | RPMI-8226 leukemia 85.4% | OVCAR-8 ovarian 103% | OVCAR-5 ovarian 105% | OVCAR-4 ovarian 92.3% | SK-OV-3 ovarian 82.2% | IGROV1 ovarian 106% | OVCAR-3 ovarian 97.7% | HS 578T breast 113% | NCI/ADR-RES ovarian 105%

CCCCOc1nc2ccc(Cl)cc2cc1/C=C/C(=O)/C=C/c1ccc(Cl)cc1
active: RPMI-8226 leukemia 0.229%
inactive: SR leukemia 20.3% | OVCAR-8 ovarian 70.2% | OVCAR-5 ovarian 107% | OVCAR-4 ovarian 91.5% | SK-OV-3 ovarian 92.5% | IGROV1 ovarian 45.8% | OVCAR-3 ovarian 51.1% | HS 578T breast 76.8% | NCI/ADR-RES ovarian 100%

CCCCCCCCN(CCCCCCCC)CC(O)c1cc(-c2ccccc2)nc2ccc(OC)cc12 (stereo not given)
inactive: OVCAR-5 ovarian 101% | OVCAR-4 ovarian 78.4% | SK-OV-3 ovarian 103% | IGROV1 ovarian 95.8% | OVCAR-3 ovarian 66.6% | HS 578T breast 99.1% | NCI/ADR-RES ovarian 13.4%
active: SR leukemia 5.05% | RPMI-8226 leukemia 1.99% | OVCAR-8 ovarian 8.91%

O=S(=O)(Nc1cccc2cc(OS(=O)(=O)c3ccccc3)ccc12)c1ccccc1
inactive: SR leukemia 25.5% | RPMI-8226 leukemia 62.1% | OVCAR-8 ovarian 75.2% | OVCAR-5 ovarian 91% | OVCAR-4 ovarian 71.3% | SK-OV-3 ovarian 61.8% | IGROV1 ovarian 72.5% | OVCAR-3 ovarian 66.1% | HS 578T breast 57.3% | NCI/ADR-RES ovarian 46.2%

COc1ccc(Cl)cc1NC(=O)c1cc2c([nH]1)-c1nc(N)sc1CCC2
inactive: SR leukemia 79.4% | RPMI-8226 leukemia 108% | OVCAR-8 ovarian 101% | OVCAR-5 ovarian 103% | OVCAR-4 ovarian 111% | SK-OV-3 ovarian 98.4% | IGROV1 ovarian 106% | OVCAR-3 ovarian 106% | HS 578T breast 108% | NCI/ADR-RES ovarian 92.7%

O=C1OC(c2ccc(-c3ccccc3)cc2)=C/C1=C/C=C/c1ccccc1
inactive: SR leukemia 98.3% | RPMI-8226 leukemia 95% | OVCAR-8 ovarian 103% | OVCAR-5 ovarian 91.3% | OVCAR-4 ovarian 95% | SK-OV-3 ovarian 102% | IGROV1 ovarian 99% | OVCAR-3 ovarian 99.3% | HS 578T breast 86.9% | NCI/ADR-RES ovarian 114%

CN(C)c1ccc(/C=c2\s/c(=C\C(=O)C(C)(C)C)[nH]c2=O)cc1
inactive: SR leukemia 92.1% | RPMI-8226 leukemia 104% | OVCAR-8 ovarian 102% | OVCAR-5 ovarian 99.7% | OVCAR-4 ovarian 85.3% | SK-OV-3 ovarian 100% | IGROV1 ovarian 88.5% | OVCAR-3 ovarian 102% | HS 578T breast 103% | NCI/ADR-RES ovarian 103%

COc1ccc(/C(=C/c2cc(OC)c(OC)c(OC)c2)[N+](=O)[O-])cc1
active: SR leukemia -11.2% | RPMI-8226 leukemia -18.6% | IGROV1 ovarian -4.79% | OVCAR-3 ovarian -54.3%
inactive: OVCAR-8 ovarian 13.4% | OVCAR-5 ovarian 98.6% | OVCAR-4 ovarian 37.3% | SK-OV-3 ovarian 91% | HS 578T breast 97.9% | NCI/ADR-RES ovarian 33.8%

COC(=O)CCCNS(=O)(=O)c1cc(C(=O)Nc2ccc(NC(=O)c3cc(S(=O)(=O)NCCCC(=O)OC)c(O)c(O)c3O)cc2)c(O)c(O)c1O
inactive: SR leukemia 70.4% | RPMI-8226 leukemia 96% | OVCAR-8 ovarian 73.6% | OVCAR-5 ovarian 107% | OVCAR-4 ovarian 98.3% | SK-OV-3 ovarian 83.8% | IGROV1 ovarian 100% | OVCAR-3 ovarian 102% | HS 578T breast 100% | NCI/ADR-RES ovarian 94.2%

Cc1ccn2cc(Cc3cc(=O)oc4c3ccc3ccccc34)c(=O)nc2c1
inactive: SR leukemia 92.7% | RPMI-8226 leukemia 93.3% | OVCAR-8 ovarian 100% | OVCAR-5 ovarian 102% | OVCAR-4 ovarian 101% | SK-OV-3 ovarian 90.1% | IGROV1 ovarian 97% | OVCAR-3 ovarian 104% | HS 578T breast 95.2% | NCI/ADR-RES ovarian 105%

CCCC(=O)Oc1ccc(/C(=C(\C)c2ccc(Cl)cc2)c2ccc(OCCN(CC)CC)cc2)cc1
inactive: OVCAR-5 ovarian 30.4% | IGROV1 ovarian 12.5%
active: SR leukemia -36.3% | RPMI-8226 leukemia -49.5% | OVCAR-8 ovarian -48.4% | OVCAR-4 ovarian 3.08% | SK-OV-3 ovarian -6.52% | OVCAR-3 ovarian -64.6% | HS 578T breast -38.1% | NCI/ADR-RES ovarian -6.97%

O=C(O)c1ccc(-n2cc(/C=N/Nc3ccc(F)cc3)c(-c3cccc(C(F)(F)F)c3)n2)cc1
inactive: SR leukemia 87% | RPMI-8226 leukemia 47.2% | OVCAR-8 ovarian 78.4% | OVCAR-5 ovarian 78.2% | OVCAR-4 ovarian 92.4% | SK-OV-3 ovarian 94.6% | IGROV1 ovarian 74.8% | OVCAR-3 ovarian 70.8% | HS 578T breast 89.2% | NCI/ADR-RES ovarian 65.2%

C=C1C(=O)O[C@H]2[C@H]1CC/C(COC(=O)OC/C1=C/CC[C@@]3(C)O[C@H]3[C@H]3OC(=O)[C@@H](CN(C)C)[C@@H]3CC1)=C\CC[C@@]1(C)O[C@@H]21
active: SR leukemia -8.72% | RPMI-8226 leukemia -5.37% | OVCAR-8 ovarian 9.26% | OVCAR-5 ovarian 7.16% | OVCAR-3 ovarian -90.3%
inactive: OVCAR-4 ovarian 46% | SK-OV-3 ovarian 87.7% | IGROV1 ovarian 10.4% | HS 578T breast 57.4% | NCI/ADR-RES ovarian 91.2%

CCN(CC)CCNCC(O)Cc1ccc(OC)cc1 (stereo not given)
inactive: SR leukemia 88.2% | RPMI-8226 leukemia 98.1% | OVCAR-8 ovarian 89.9% | OVCAR-5 ovarian 113% | OVCAR-4 ovarian 120% | SK-OV-3 ovarian 92.3% | IGROV1 ovarian 111% | OVCAR-3 ovarian 108% | HS 578T breast 95.8% | NCI/ADR-RES ovarian 107%

O=C(CSc1nnc(-c2cc3c([nH]c4ccccc43)c(-c3cccc(O)c3)n2)n1-c1ccccc1)c1ccccc1
inactive: SR leukemia 18.6% | RPMI-8226 leukemia 43.4% | OVCAR-8 ovarian 57.3% | OVCAR-5 ovarian 104% | OVCAR-4 ovarian 50.1% | SK-OV-3 ovarian 92.8% | IGROV1 ovarian 61.2% | OVCAR-3 ovarian 40.6% | HS 578T breast 73.3% | NCI/ADR-RES ovarian 64%

FC(F)(F)c1cccc([Si](F)(c2cccc(C(F)(F)F)c2)c2cccc(C(F)(F)F)c2)c1
inactive: SR leukemia 74% | RPMI-8226 leukemia 52.3% | OVCAR-8 ovarian 91.5% | OVCAR-5 ovarian 91.3% | OVCAR-4 ovarian 65.9% | SK-OV-3 ovarian 99% | IGROV1 ovarian 82.5% | OVCAR-3 ovarian 68% | HS 578T breast 85.3% | NCI/ADR-RES ovarian 72.6%

C=C1C(=O)O[C@H]2[C@H]1CC/C(CNC(=O)/C1=C/CC[C@@]3(C)O[C@H]3[C@H]3OC(=O)C(=C)[C@@H]3CC1)=C\CC[C@@]1(C)O[C@@H]21
inactive: SR leukemia 92.4% | RPMI-8226 leukemia 78.8% | OVCAR-8 ovarian 92.2% | OVCAR-5 ovarian 111% | OVCAR-4 ovarian 86.9% | SK-OV-3 ovarian 89.8% | IGROV1 ovarian 102% | OVCAR-3 ovarian 85.1% | HS 578T breast 112% | NCI/ADR-RES ovarian 99.7%

CC(C)CCC[C@@H](C)[C@H]1CC[C@H]2[C@@H]3CC=C4N(c5ccccc5)C(=O)CC[C@]4(C)[C@H]3CC[C@]12C
inactive: SR leukemia 92.4% | RPMI-8226 leukemia 97.8% | OVCAR-8 ovarian 109% | OVCAR-5 ovarian 102% | OVCAR-4 ovarian 103% | SK-OV-3 ovarian 103% | IGROV1 ovarian 99.1% | OVCAR-3 ovarian 92.1% | HS 578T breast 109% | NCI/ADR-RES ovarian 98.9%

COc1ccc(Cl)cc1NC(=O)c1cc2c(n1C)-c1nc(NC(=O)C(C)C)sc1CC2
inactive: SR leukemia 79.1% | RPMI-8226 leukemia 82.7% | OVCAR-8 ovarian 81.8% | OVCAR-5 ovarian 108% | OVCAR-4 ovarian 66% | SK-OV-3 ovarian 82.9% | IGROV1 ovarian 104% | OVCAR-3 ovarian 111% | HS 578T breast 83.4% | NCI/ADR-RES ovarian 90.5%

O=C(Nc1ccc(F)cc1)Nc1ccc(Br)c(C(F)(F)F)c1
active: RPMI-8226 leukemia -29.7% | SK-OV-3 ovarian -8.74% | NCI/ADR-RES ovarian 1.19%
inactive: SR leukemia 13.8% | OVCAR-8 ovarian 11.4% | OVCAR-5 ovarian 30.2% | OVCAR-4 ovarian 22.5% | IGROV1 ovarian 25.7% | OVCAR-3 ovarian 11.9% | HS 578T breast 35.4%

Nc1ncnc2c1c(-c1ccc(Oc3ccccc3)cc1)nn2C[C@H]1SSC[C@@H]1O
inactive: RPMI-8226 leukemia 46.2% | OVCAR-8 ovarian 79.4% | OVCAR-5 ovarian 82.1% | OVCAR-4 ovarian 47.2% | IGROV1 ovarian 22% | HS 578T breast 68.3% | NCI/ADR-RES ovarian 76.5%
active: SR leukemia -49.4% | SK-OV-3 ovarian 1.91% | OVCAR-3 ovarian -62.4%

O=C(Nc1ccc(Cl)c(Cl)c1)Nc1ccc(Cl)c([N+](=O)[O-])c1
active: SR leukemia -25.2% | RPMI-8226 leukemia -36.2% | SK-OV-3 ovarian -11.7% | OVCAR-3 ovarian 6.38% | HS 578T breast 7.04% | NCI/ADR-RES ovarian -7.67%
inactive: OVCAR-8 ovarian 10.9% | OVCAR-5 ovarian 11.9% | OVCAR-4 ovarian 27.1% | IGROV1 ovarian 15.8%
